{"source": "PubChem BioAssay", "key": {"[1]": {"target": "Regulator of G-protein signaling 16 (Homo sapiens) (UniProt O15492)", "test": "modulators of RGS–Galpha-o binding, primary screen, biochemical, multiplexed beads, flow cytometry, RGS4/7/8/16/19 (AID 1504);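 also: fluorescently labeled Galpha-o bound to GDP with aluminium fluoride binding biotinylated RGS beads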", "details": "multiplexed bead flow cytometry, measured here: RGS16 interaction, at 10 µM"}, "[2]": {"target": "Regulator of G-protein signaling 19 (Homo sapiens) (UniProt P49795)", "test": "modulators of RGS–Galpha-o binding, primary screen, biochemical, multiplexed beads, flow cytometry, RGS4/7/8/16/19 (AID 1504)", "details": "multiplexed bead flow cytometry, measured here: RGS19 interaction, at 10 µM"}, "[3]": {"target": "Regulator of G-protein signaling 7 (Homo sapiens) (UniProt P49802)", "test": "modulators of RGS–Galpha-o binding, primary screen, biochemical, multiplexed beads, flow cytometry, RGS4/7/8/16/19 (AID 1504)", "details": "multiplexed bead flow cytometry, measured here: RGS7 interaction, at 10 µM"}, "[4]": {"target": "Regulator of G-protein signaling 8 (Homo sapiens) (UniProt P57771)", "test": "modulators of RGS–Galpha-o binding, primary screen, biochemical, multiplexed beads, flow cytometry, RGS4/7/8/16/19 (AID 1504)", "details": "multiplexed bead flow cytometry, measured here: RGS8 interaction, at 10 µM"}, "[5]": {"test": "disruption of biotin probe capture by avidin, counter-screen for RGS protein interaction modulators, biochemical, flow cytometry, bead-based (AID 1783;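 active = inhibition above 50%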;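 also: median green fluorescence of gated singlet beads compared with DMSO control wells; 0% = DMSO wells and 100% = complete loss of bead fluorescence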)", "details": "streptavidin beads, fluorescein-biotin binding; at 10 µM, stronger effect = higher value"}, "[6]": {"target": "Guanine nucleotide-binding protein G(o) subunit alpha (Homo sapiens) (UniProt P09471)", "sequence (P09471 whole entry, looked up)": "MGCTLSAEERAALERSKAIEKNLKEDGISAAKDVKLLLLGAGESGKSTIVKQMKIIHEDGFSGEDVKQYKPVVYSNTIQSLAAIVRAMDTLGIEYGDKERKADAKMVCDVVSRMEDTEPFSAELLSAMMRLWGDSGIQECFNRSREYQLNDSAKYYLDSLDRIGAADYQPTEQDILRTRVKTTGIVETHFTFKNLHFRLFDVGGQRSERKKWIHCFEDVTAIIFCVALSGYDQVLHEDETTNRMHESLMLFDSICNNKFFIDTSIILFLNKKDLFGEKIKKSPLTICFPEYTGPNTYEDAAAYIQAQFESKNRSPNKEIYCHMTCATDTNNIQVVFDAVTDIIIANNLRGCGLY", "test": "RGS8-Galphao binding modulators, confirmation, biochemical, multiplexed bead flow cytometry, single concentration (AID 1836);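 also: Galphao activated as GDP AlF4 complex before binding bead RGS8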", "details": "bead-based flow cytometry RGS8-Galphao binding, fluorescence; at 10 µM; actives lie on both sides"}, "[7]": {"target": "Guanine nucleotide-binding protein G(o) subunit alpha (Homo sapiens) (UniProt P09471)", "test": "RGS7-Galphao binding modulators, confirmation, biochemical, multiplexed bead flow cytometry, single concentration (AID 1837; in the data active = response below about 75% or above about 130%; inactive = in between;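 also: fluorescent Galphao activated with GDP and aluminum fluoride binding bead-coupled RGS7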)", "details": "bead-based flow cytometry RGS7-Galphao binding; at 10 µM; actives lie on both sides"}, "[8]": {"target": "Regulator of G-protein signaling 16 (Homo sapiens) + Guanine nucleotide-binding protein G(o) subunit alpha (Homo sapiens) (UniProt O15492+P09471)", "sequence (O15492 whole entry, looked up)": "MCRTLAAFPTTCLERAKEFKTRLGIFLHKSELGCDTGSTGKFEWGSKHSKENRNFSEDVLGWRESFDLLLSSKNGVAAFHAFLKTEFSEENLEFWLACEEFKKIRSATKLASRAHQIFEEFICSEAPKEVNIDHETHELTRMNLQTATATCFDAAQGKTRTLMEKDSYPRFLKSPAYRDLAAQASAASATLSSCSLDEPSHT", "sequence (P09471 whole entry, looked up)": "as the sequence (P09471 whole entry, looked up) above", "test": "modulators of RGS16-Galphao protein binding, confirmation, biochemical, single concentration, multiplexed bead flow cytometry (AID 1838; in the data active = response below about 74% or above about 130%; inactive = in between;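 also: Galphao activated as the GDP aluminium fluoride complex binding bead-coupled RGS16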)", "details": "bead-based flow cytometry, at 10 µM, actives lie on both sides"}, "[9]": {"target": "Guanine nucleotide-binding protein G(o) subunit alpha (Homo sapiens) (UniProt P09471)", "test": "modulators of RGS4-Galphao protein binding, confirmation, biochemical, single concentration, multiplexed bead flow cytometry (AID 1840; in the data active = binding response below about 74% or above about 130%; inactive = in between)", "details": "at 10 µM, actives lie on both sides"}, "[10]": {"target": "Guanine nucleotide-binding protein G(o) subunit alpha (Homo sapiens) + Regulator of G-protein signaling 19 (Homo sapiens) (UniProt P09471+P49795)", "sequence (P09471 whole entry, looked up)": "as above", "sequence (P49795 whole entry, looked up)": "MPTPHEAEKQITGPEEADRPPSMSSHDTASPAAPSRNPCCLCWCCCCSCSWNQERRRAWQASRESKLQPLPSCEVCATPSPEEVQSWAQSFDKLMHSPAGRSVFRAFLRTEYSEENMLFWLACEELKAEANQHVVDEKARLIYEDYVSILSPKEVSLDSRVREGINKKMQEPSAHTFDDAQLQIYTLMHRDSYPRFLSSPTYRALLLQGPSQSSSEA", "test": "regulators of RGS19-Galphao binding, confirmation, biochemical, single point, multiplexed bead flow cytometry (AID 1841; in the data active = response below about 50% or above about 160%; inactive = in between;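 also: 100% = no compound control and 0% = blank background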)", "details": "bead-based flow cytometry RGS19-Galphao binding; at 10 µM; actives lie on both sides"}, "[11]": {"test": "yeast TOR pathway RPL19A-GFP modulators, primary screen, cell-based, S. cerevisiae, multiplex flow cytometry (AID 1862; in the data active = percent of DMSO control GFP below about 86%;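 also: lower values mimic rapamycin by blocking the RPL19A rise seen in DMSO cells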)", "details": "S. cerevisiae RPL19A-GFP strain, flow cytometry fluorescence, 3 h; at 10 µM; stronger effect = lower value"}, "[12]": {"test": "modulators of MEP2-GFP levels in yeast, primary screen, S. cerevisiae, multiplex flow cytometry (AID 1867;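 active = GFP response, as percent of the DMSO control, above the screen-wide mean plus 3 SD, about 139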;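 also: median GFP channel fluorescence of barcode-gated MEP2-GFP cells measured by flow cytometry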)", "details": "S. cerevisiae MEP2-GFP strain, 3 h, at 10 µM, stronger effect = higher value, 100% means same as DMSO wells"}, "[13]": {"test": "modulators of CIT2-GFP expression in yeast, primary screen, S. cerevisiae, GFP fusion, multiplex flow cytometry (AID 1870;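 active = percent response above a set limit, the screen-wide mean plus 3 SD, cut at about 130% in these data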;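 also: barcoded CIT2-GFP strain pooled with four other GFP strains with rapamycin as positive control; median GFP fluorescence per well over plate mean of DMSO wells so 100% = DMSO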)", "details": "3 h, at 10 µM, stronger effect = higher value"}, "[14]": {"test": "modulators of LAP4-GFP expression in yeast, primary screen, S. cerevisiae, multiplex flow cytometry (AID 1873;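 active = GFP signal, as percent of the solvent control, above the screen mean plus 3 SD, about 149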)", "details": "3 h, at 10 µM, stronger effect = higher value"}, "[15]": {"test": "modulators of AGP1-GFP expression in yeast TOR pathway, primary screen, cell-based, multiplex flow cytometry, S. cerevisiae (AID 1887;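 active = GFP signal above the screen-wide mean plus 3 SD, that is over about 124.5% of the solvent control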;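 also: AGP1-GFP fusion strain of S. cerevisiae within a five-strain barcoded multiplex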)", "details": "3 h, at 10 µM, stronger effect = higher value"}, "[16]": {"test": "RPL19A-GFP modulators, yeast TOR pathway, confirmation, cell-based, S. cerevisiae, flow cytometry, cherry picks, mother/daughter gates (AID 2270;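 active = GFP response below 50% of the DMSO control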)", "details": "S. cerevisiae RPL19A-GFP strain, 3 h, at 10 µM, stronger effect = lower value, 100 = same GFP as DMSO wells"}, "[17]": {"test": "LAP4-GFP expression modulators in yeast, confirmation, cell-based, cherry picks, flow cytometry, mother/daughter gates (AID 2271;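 active = GFP response above 150% of the DMSO control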;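 also: ratio of sample to DMSO plate mean so 100% equals DMSO level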)", "details": "S. cerevisiae LAP4-GFP strain, 3 h, at 10 µM, stronger effect = higher value, 100 means same as DMSO control"}, "[18]": {"test": "modulators of MEP2-GFP levels in yeast, confirmation, S. cerevisiae, flow cytometry GFP, cherry picks (AID 2272;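 active = GFP response above 150% of the DMSO control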;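 also: ratio of well signal to plate DMSO mean so 100% equals DMSO level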)", "details": "S. cerevisiae MEP2-GFP strain, 3 h, at 10 µM, stronger effect = higher value"}, "[19]": {"test": "modulators of CIT2-GFP expression in yeast, confirmation, S. cerevisiae, GFP fusion, cherry picks, mother/daughter gates (AID 2274;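 active = GFP response above 150% of the DMSO level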)", "details": "S. cerevisiae CIT2-GFP strain, flow cytometry, 3 h, at 10 µM, stronger effect = higher value"}, "[20]": {"test": "inhibitors of CD8+ T cell-vesicle binding, pilot screen, LFA-1/ICAM-1 modulator project, MLPCN validation set, flow cytometry (AID 2523;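 active = response below a set limit, under 55% cells CD8-positive and vesicle-bound, and CD8 cells' 90th-percentile brightness under 279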;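 as to vesicle binding response: mean PE anti-B7-1 fluorescence of CD8+ cells relative to row control; 100% = QL9-loaded vesicles with DMSO vehicle in the same plate row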)", "details": "2C mouse CD8+ T cells, at 7 µM, stronger effect = lower value; double positive events: measured here: CD8+/vesicle+ event percentage"}, "[21]": {"details": "measured here: daughter cell gate"}, "[22]": {"details": "measured here: mother cell gate"}}, "note": "Records with an inconclusive call do not appear. The list shows a part of the results. Calls of active or inactive are those of the source. Rule as the data show it, unless noted: active = binding response below about 72% or above about 130%; inactive = in between."}
{"smiles": "FC(F)Oc1ccccc1C1CC(c2ccc(Br)s2)Nc2ncnn21", "note": "(stereo not drawn)", "values": [{"measurement": "RGS16–Galpha-o binding response", "setting": "[1]", "result": 215, "unit": "%"}, {"measurement": "RGS19–Galpha-o binding response", "setting": "[2]", "result": -1720, "unit": "%"}, {"measurement": "RGS7–Galpha-o binding response", "setting": "[3]", "result": 163, "unit": "%"}, {"measurement": "RGS8–Galpha-o binding response", "setting": "[4]", "result": 111, "unit": "%"}, {"measurement": "inhibition", "setting": "[5]", "result": "2.6% (inactive)"}, {"measurement": "binding response (% of control)", "setting": "[6]", "result": "99.3% (inactive)"}, {"measurement": "response (percent of control binding)", "setting": "[7]", "result": "98% (inactive)"}, {"measurement": "response (% of control binding)", "setting": "[8]", "result": "97.2% (inactive)"}, {"measurement": "binding response (% of control)", "setting": "[9]", "result": "95.9% (inactive)"}, {"measurement": "response (percent of control binding)", "setting": "[10]", "result": "96% (inactive)"}]}
{"smiles": "COc1cccc(C(=O)NCCSc2ccc(Br)cc2)c1", "values": [{"measurement": "RGS16–Galpha-o binding response", "setting": "[1]", "result": 11.1, "unit": "%"}, {"measurement": "RGS19–Galpha-o binding response", "setting": "[2]", "result": 1100, "unit": "%"}, {"measurement": "RGS7–Galpha-o binding response", "setting": "[3]", "result": 16.5, "unit": "%"}, {"measurement": "RGS8–Galpha-o binding response", "setting": "[4]", "result": 20.7, "unit": "%"}, {"measurement": "inhibition", "setting": "[5]", "result": "-0.2% (inactive)"}, {"measurement": "binding response (% of control)", "setting": "[6]", "result": "103% (inactive)"}, {"measurement": "response (percent of control binding)", "setting": "[7]", "result": "106% (inactive)"}, {"measurement": "response (% of control binding)", "setting": "[8]", "result": "104% (inactive)"}, {"measurement": "binding response (% of control)", "setting": "[9]", "result": "104% (inactive)"}, {"measurement": "response (percent of control binding)", "setting": "[10]", "result": "83.7% (inactive)"}]}
{"smiles": "O=C(Nc1ccccc1)OCc1cc(-c2ccc(Cl)cc2)on1", "values": [{"measurement": "inhibition", "setting": "[5]", "result": "2.5% (inactive)"}, {"measurement": "binding response (% of control)", "setting": "[6]", "result": "107% (inactive)"}, {"measurement": "response (percent of control binding)", "setting": "[7]", "result": "88.4% (inactive)"}, {"measurement": "response (% of control binding)", "setting": "[8]", "result": "107% (inactive)"}, {"measurement": "binding response (% of control)", "setting": "[9]", "result": "93.7% (inactive)"}, {"measurement": "response (percent of control binding)", "setting": "[10]", "result": "55.4% (inactive)"}]}
{"smiles": "O=C(NC1CCCCC1)N1CCc2[nH]c3ccccc3c2C1", "values": [{"measurement": "percent of DMSO control GFP", "setting": "[11]", "result": "89.3% (inactive)"}, {"measurement": "GFP response vs DMSO", "setting": "[12]", "result": "147% (active)"}, {"measurement": "percent response of DMSO control", "setting": "[13]", "result": "119% (inactive)"}, {"measurement": "GFP response vs DMSO", "setting": "[14]", "result": "83.6% (inactive)"}, {"measurement": "GFP response, % of DMSO", "setting": "[15]", "result": "93.1% (inactive)"}, {"measurement": "GFP response vs DMSO", "setting": "[16]", "result": "98.8% (inactive)"}, {"measurement": "GFP response vs DMSO", "setting": "[16]; [21]", "result": 98.1, "unit": "%"}, {"measurement": "GFP response vs DMSO", "setting": "[16]; [22]", "result": 98.5, "unit": "%"}, {"measurement": "GFP response relative to DMSO", "setting": "[17]", "result": "97.9% (inactive)"}, {"measurement": "GFP response relative to DMSO", "setting": "[17]; measured here: daughter cell gate response", "result": 97.6, "unit": "%"}, {"measurement": "GFP response relative to DMSO", "setting": "[17]; measured here: mother cell gate response", "result": 98.3, "unit": "%"}, {"measurement": "GFP response vs DMSO", "setting": "[18]", "result": "100% (inactive)"}, {"measurement": "GFP response, % of DMSO", "setting": "[19]", "result": "107% (inactive)"}, {"measurement": "GFP response, % of DMSO", "setting": "[19]; [21]", "result": 105, "unit": "%"}, {"measurement": "GFP response, % of DMSO", "setting": "[19]; [22]", "result": 107, "unit": "%"}, {"measurement": "double positive events", "setting": "[20]", "result": 61.4, "unit": "%"}, {"measurement": "vesicle binding response", "setting": "[20]", "result": "212% (inactive)"}]}
